BRCA1 expr act: qHTS Assay to Identify Small Molecule Activators of BRCA1 Expression; 1.1% of 380,000 active; Potency, µM (highest dose often 46.1 µM), usual class: activators; MCF7-BRCA1-FFLuc reporter, luminescence, 48 h; response scale: scaled: vehicle 0%, 10 µM genistein 100%; note: nearly all actives have a fitted effect of over 80% in size
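Luminescence from a BRCA1-driven firefly luciferase in MCF7 cells was the read-out, taken 15 min after substrate addition following 48 h compound exposure at 37 °C. Data were normalized to a 10 microM genistein control and DMSO vehicle.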
A549 tox-1: Nrf2 qHTS screen for inhibitors: counterscreen for cytotoxicity | 0.16% of 390,000 active | A549 ARE-Fluc cells, CellTiter-Fluor viability, 18-24 h | AID 504648, 2011 | Potency, µM (top dose mostly 46 µM), usual class: inhibitors
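A549 ARE_Fluc cells in 5% FBS OPTI-MEM were exposed to compounds in concentration-response for 18-24 h at 37 deg C. Viability was read by CellTiter-Fluor fluorescence (Ex 405/Em 525) after 30 min, before the luciferase read.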
IL2 activator: qHTS of IL-2 Activators | IL-2 activation reporter assay, cell-based qHTS; stimulated with anti-CD3/CD4/CD28 beads; in transgenic mouse T cells | activation, % (series mostly up to about 46 µM) | 0.065% of 360,000 active | AID 652025, 2013; in the data active = activation above about 50%; inconclusive = mostly about 30% to 49%
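Quantitative HTS in unstimulated transgenic mouse T cells, with memory T cells as non-tolerant control and PMA/ionomycin as tolerance-bypass control. Compound pretreatment lasted 60 minutes before 18 h bead stimulation; EGFP/DsRed fluorescence read.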
Nrf2 activator: qHTS of Nrf2 Activators | AREc32 ARE-luciferase reporter (MCF7-derived line), luminescence, 24 h | Potency, µM (series often up to 46.1 µM), most hits filed as activators | 0.31% of 410,000 active; note: nearly all actives have a fitted effect of over 65% in size
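Steps: seed AREc32_Fluc cells (1000/well, 5% FBS OPTI-MEM); incubate overnight at 37 deg C; add 23 nL compound; incubate 24 hr; add Steady-Glo; hold 30 min RT; read luminescence.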
p53 reactivator: qHTS assay for re-activators of p53 using a Luc reporter; H1299 p53-A138V BP100-luciferase reporter, luminescence, 24 h; Potency, µM (series often up to 92.2 µM), actives largely listed as activators; 0.063% of 320,000 active; AID 504706, 2011; note: nearly all actives have a fitted effect of over 45% in size
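p53-null H1299 cells stably carrying temperature-sensitive p53-A138V and a BP100-luciferase reporter were pinned with compounds (4-point, 1:5 series) and held 24 hrs at 37 deg C. Luminescence was read 10 min after detection reagent.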
Nrf2 inh: Nrf2 qHTS screen for inhibitors; A549 ARE-Fluc reporter, luciferase luminescence, 18-24 h; 2.1% of 360,000 active; Potency, µM (doses to about 46 µM), most hits filed as inhibitors; note: nearly all actives have a fitted effect of over 60% in size
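Reporter: ARE-Fluc in A549. Exposure: 18-24 h, 37 °C, 5% CO2, 5% FBS OPTI-MEM. Readouts: fluorescent cytotoxicity (CellTiter-Fluor), then luminescent Nrf2 signal after BugLite.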
FLuc counter 3: Nrf2 qHTS screen for inhibitors: Purified Fluc Biochemical Counterscreen for Hit Validation | shares compounds with Nrf2 inh | 4% of 1,400 active | purified firefly luciferase, luminescence inhibition | Potency, µM (top dose mostly 57.5 µM), actives largely listed as inhibitors; note: nearly all actives have a fitted effect of over 65% in size
Target sequence (P08659 whole entry, looked up): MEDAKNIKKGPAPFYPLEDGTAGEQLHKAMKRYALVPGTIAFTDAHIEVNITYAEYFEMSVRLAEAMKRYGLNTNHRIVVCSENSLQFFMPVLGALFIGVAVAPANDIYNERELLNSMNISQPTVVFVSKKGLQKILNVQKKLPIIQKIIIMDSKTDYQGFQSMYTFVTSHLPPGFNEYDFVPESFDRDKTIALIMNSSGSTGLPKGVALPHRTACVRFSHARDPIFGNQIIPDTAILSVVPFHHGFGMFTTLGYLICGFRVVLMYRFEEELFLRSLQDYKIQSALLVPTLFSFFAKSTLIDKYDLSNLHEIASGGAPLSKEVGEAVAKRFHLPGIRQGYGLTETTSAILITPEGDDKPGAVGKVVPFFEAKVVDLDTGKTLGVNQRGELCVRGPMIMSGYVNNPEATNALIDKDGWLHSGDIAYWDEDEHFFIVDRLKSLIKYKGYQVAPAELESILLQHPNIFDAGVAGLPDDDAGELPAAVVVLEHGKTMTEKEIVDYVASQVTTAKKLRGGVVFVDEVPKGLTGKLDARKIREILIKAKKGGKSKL
A549 tox-2: Nrf2 qHTS screen for inhibitors: A549 ARE-Fluc Cytotoxicity Counterscreen for Hit Validation; shares compounds with Nrf2 inh; A549 ARE-Fluc cells, cytotoxicity counterscreen; Potency, µM (highest dose often 46.1 µM), usual class: inhibitors; 2% of 1,400 active; AID 720523, 2013;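 note: cells exposed to compounds for 18 to 24 hours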
ARE-Fluc inh: Nrf2 qHTS screen for inhibitors: Nrf2 A549 ARE-Fluc Confirmation Assay for Hit Validation; A549 ARE-firefly luciferase reporter, luminescence; 74% of 1,400 active; Potency, µM (highest dose often 46.1 µM), actives largely listed as inhibitors; AID 720524, 2013; shares compounds with Nrf2 inh; note: nearly all actives have a fitted effect of over 65% in size
Numbers stand for hits; - = inactive; ? = inconclusive; . = no result shown; [ ] = remark or other dose. Only some compounds are listed: those with a hit (about 3.2% of all), similar ones and a draw of the others. Unless noted, calls come from the whole dose curve; as a rule, active = well fitted curve in the direction sought with a large enough effect; inconclusive = small, poorly fitted or top-dose-only effect, or another doubt; inactive = no such curve, though single readings can be large; an effect the other way counts as inactive or inconclusive.

SMILES	BRCA1 expr act	A549 tox-1	IL2 activator	Nrf2 activator	p53 reactivator	Nrf2 inh	FLuc counter 3	A549 tox-2	ARE-Fluc inh
Cc1ccccc1C(=O)Nc1cccc(NC(=S)NC(=O)c2cccs2)c1	-	-	-	-	-	-	.	.	.
Cc1nc2ccccn2c1C(=O)NC1CCCc2ccccc21 (centres undefined)	-	-	-	-	-	1.6µM	-	-	4.6µM
CN(C)c1ccc(-c2n(C)c3ccccc3[n+]2C)cc1	-	-	-	-	-	0.29µM	-	-	?
Cc1ccc(-c2csc(Cc3nc(-c4cc5ccccc5oc4=O)cs3)n2)cc1	-	-	-	-	-	4.6µM	-	-	7.3µM
CCOC(=O)c1cccc(NC(=O)CCc2c(C)nc3cc(-c4ccc(Cl)cc4)nn3c2C)c1	-	-	.	-	.	?	.	.	.
Cc1ccc(NNC(=O)c2sccc2Cl)c(C)c1	-	-	.	.	.	-	.	.	.
COc1ccc(OCC(O)Cn2c(NCCO)nc3c2c(=O)n(C)c(=O)n3C)cc1 (centres undefined)	.	-	.	-	.	7.3µM	-	-	12µM
Cc1ccccc1S(=O)(=O)N1CCN(S(=O)(=O)c2ccc3c(c2)OCCO3)CC1	.	-	.	.	.	-	.	.	.
CC1CC(C)C[N+](=C2C=C(N3CCCC3)CC(C)(C)C2)C1 (centres undefined)	-	?	-	-	-	5.2µM	-	-	.
Cc1cc2c(s1)c1cnn(Cc3c(F)cccc3C(F)(F)F)c(=O)c1n2C	.	-	.	.	.	-	.	.	.
COc1cc(C2CC(=O)c3c([nH]c(C(=O)OCC4CCCCC4)c3C)C2)cc(OC)c1OC (centres undefined)	.	-	.	-	.	2.3µM	-	-	4.6µM
Cc1cc(N(C)C)cc(C)c1/C=C/c1cc[n+](C)c2ccccc12	.	.	.	.	.	.	-	-	.
Cc1cc(NC(=O)c2cccnc2)cc(-c2nc3cc(Cl)ccc3o2)c1O	-	-	.	-	.	-	.	.	.
O=C(c1cnc(N2CCN(c3ccccn3)CC2)c2ccccc12)N1CCN(c2cccc(Cl)c2)CC1	-	-	-	-	-	5.8µM	-	-	8.2µM
COc1ccccc1-c1noc(CCCC(=O)NC2CCCCC2)n1	-	-	-	-	-	?	.	.	.
N#Cc1nc(NC2CCCC2)c2ncn(-c3cc(F)cc(F)c3)c2n1	.	-	.	.	.	-	.	.	.
O=c1oc2ccccc2cc1-c1csc(Cc2nc(-c3ccc(Br)cc3)cs2)n1	-	-	-	-	-	2.9µM	-	-	.
COc1ccc(S(=O)(=O)Nc2cc(OC)cc3cccnc23)cc1	.	-	.	.	.	?	.	.	.
O=c1cc(N2CCN(c3ccccc3)CC2)[nH]c(=O)n1C1CCCCC1	-	?	-	-	-	-	.	.	.
CC(=O)N(C)C1=C(N2CCOCC2)C(=O)c2ccccc2C1=O	-	8.2µM	-	-	-	0.46µM	-	16µM	5.8µM
CC(=O)N1c2ccc(S(=O)(=O)N3CCC(C(=O)Nc4cccc(C)n4)CC3)cc2CC1C (centres undefined)	-	-	-	-	-	1.5µM	-	-	5.8µM
CN(C)S(=O)(=O)N1CCC(Oc2cccc(C(=O)NC3CCCCCC3)c2)CC1	-	-	-	-	-	2.6µM	-	?	0.073µM
COc1ccc(-c2ccc(S(=O)(=O)n3nc(OC(=O)c4cccs4)cc3N)cc2)cc1	-	-	-	-	-	-	.	.	.
COc1ccccc1NC(=O)CC1Sc2ccc(C(F)(F)F)cc2NC1=O (centres undefined)	.	-	.	-	.	-	.	.	.
CCn1cc(S(=O)(=O)c2cccc(Cl)c2)c(=O)c2cc(F)c(N3CCC(C)CC3)cc21	.	-	.	-	.	-	.	.	.
SMILES	BRCA1 expr act	A549 tox-1	IL2 activator	Nrf2 activator	p53 reactivator	Nrf2 inh	FLuc counter 3	A549 tox-2	ARE-Fluc inh
O=C1COc2cc(S(=O)(=O)CCC(=O)N3CCN(c4cccc(Cl)c4)CC3)c(Cl)cc2N1	-	-	.	-	.	-	.	.	.
O=C(CN1C(=O)c2ccccc2S1(=O)=O)c1ccc2c(c1)OCCO2	-	-	-	-	-	0.073µM	-	-	5.2µM
COc1ccc2oc(C(=O)OCC(=O)N3CCCC(C)C3)c(C)c2c1 (centres undefined)	-	-	-	-	-	-	.	.	.
O=C(NCc1nnc(SCC(=O)N2CCc3ccccc32)o1)c1ccco1	-	-	-	-	-	-	.	.	.
Cn1c(-c2ccc(S(=O)(=O)N3CCCC3)cc2)csc1=Nc1ccc(Cl)c(Cl)c1	.	-	.	-	.	3.3µM	?	-	6.5µM
CC1(C)CC(N2CCN(c3ccccc3)CC2)=CC(=[N+]2CCCC2)C1	-	-	-	-	-	?	-	-	4.6µM
CC(=O)c1ccc(Nc2cc(C)nc3nc(Cc4ccc(Cl)cc4)nn23)cc1	-	-	.	-	.	?	.	.	.
O=c1cc(N2CCN(c3cccc(Cl)c3)CC2)[nH]c(=O)n1C1CCCCC1	-	?	-	-	-	?	-	?	.
Cc1ccc(C(C)(C)C)cc1S(=O)(=O)N1CCC(C(=O)N2CCN(c3ccc(O)cc3)CC2)CC1	-	-	-	-	-	9.2µM	?	-	.
CNc1cncc(-c2cccc(O)c2)n1	-	.	-	-	.	.	.	.	.
CCc1cccc(NC(=O)C2CCN(S(=O)(=O)c3ccc4c(c3)CC(C)N4C(C)=O)CC2)c1 (centres undefined)	-	-	-	-	-	7.3µM	-	-	9.2µM
Cc1ccc2c(c1)S/C(=C/c1ccc[n+](C)c1)N2CCO	-	-	-	-	-	2.6µM	-	-	6.5µM
O=C(Cn1cc(CNCc2ccccc2)nn1)Nc1cc(C(F)(F)F)ccc1Cl	.	-	.	.	.	-	.	.	.
CSc1ccccc1NC(=O)c1csc(C)c1	-	-	-	?	-	-	.	.	.
Cc1ccccc1CNC(=O)c1cnc2sc(N3CCC(C)CC3)nn2c1=O	.	-	.	-	.	?	.	.	.
CCOc1ccc(CCNc2ncnc3onc(-c4ccc(Cl)cc4)c23)cc1	.	-	.	-	.	7.3µM	-	-	13µM

From PubChem BioAssay
